# Results filed as inconclusive are left out. Active and inactive are the calls of the source. Rule for the calls: active = hit-call score of the fitted dose curve at least 0.9, where 1 is the maximum; inconclusive = response in the unintended direction; inactive = score below 0.9.
# Test: IUF_NPC1_cytotoxicity_72hr: Cytotoxicity Assessment at 72 hours in the Leibniz Research Institute for Environmental Medicine (IUF) Neural Progenitor Cell Proliferation Assay (NPC1) (AID 2284332);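 note: rising LDH signal means more cytotoxicity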
# Summary of the method: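 Cytotoxicity by LDH membrane-integrity assay on medium supernatants, fluorescence via resazurin reduction, after 3-day single exposure of primary hNPC spheres at 37C, pH 7.2-7.6 with growth factors. Fitted upward against baseline.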
row,Structure (SMILES),outcome
1,Nc1ccn([C@@H]2O[C@H](CO)[C@@H](O)[C@@H]2O)c(=O)n1,inactive
2,Cn1cc[nH]c1=S,inactive

# Reference: PubChem BioAssay (EPA / NIEHS)
